# Source: PubChem BioAssay
# In the library only some 3% were active in any assay of this set; here they are far more common.
# PPC-1+TRAIL kill: compounds killing PPC-1 cancer cells with TRAIL present (potentiator screen, no TRAIL-free arm). PPC-1 cells + TRAIL, ATPLite viability luminescence. cell killing (% activity), % at 4 µM or 5 µM. 220,000 tested, 0.41% active;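 active = cell killing above 50% in the first pass at 4 µM, then a duplicate retest at 5 µM averaging 50% or more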;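 also: plate controls were cells with TRAIL plus DMSO for no effect and medium-only wells lacking cells for full effect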
# SENP7 inh: inhibitors of human SENP7 protease; 330,000 tested, 1.5% active; recombinant SENP7, Z-RLRGG-aminoluciferin luminescence, 40 min; inhibition, % at 5 µM; Q9BQF6; AID 434973;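 active = inhibition above about 50% at the single test dose, limit read from the data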;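 also: plate controls were DMSO with enzyme for no effect and no enzyme buffer wells for full effect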
# SENP6 inh: inhibitors of human SENP6 protease. Recombinant SENP6 catalytic domain, aminoluciferin luminescence. AID 2599. Q9GZR1. inhibition, % at 10 µM. 330,000 tested, 1.8% active;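 active = inhibition above about 50% at the single tested dose, limit read from the data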;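 also: plate controls were DMSO wells with enzyme for no effect and DMSO wells lacking enzyme for full effect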
# TRAIL sens C8: sensitizes caspase-8 expressing cells to TRAIL; NB7+C8 cells + TRAIL, ATPlite viability luminescence; inhibition (viability loss, TRAIL sensitization), % at 10 µM; 360,000 tested, 1% active; AID 624354;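 active = compounds causing at least 50% loss of cell viability in the single-dose screen, relative to plate controls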
# SENP8 block-1: SENP8 (human) protease inhibition; Q96LD8; recombinant SENP8, Nedd8 substrate fluorescence; inhibition, % at 20 µM; 360,000 tested, 0.64% active; AID 602440; in the data active = inhibition mostly above about 40%, no sharp cut-off; inactive = mostly below about 27%
# Target sequence (Q96LD8 whole entry, looked up): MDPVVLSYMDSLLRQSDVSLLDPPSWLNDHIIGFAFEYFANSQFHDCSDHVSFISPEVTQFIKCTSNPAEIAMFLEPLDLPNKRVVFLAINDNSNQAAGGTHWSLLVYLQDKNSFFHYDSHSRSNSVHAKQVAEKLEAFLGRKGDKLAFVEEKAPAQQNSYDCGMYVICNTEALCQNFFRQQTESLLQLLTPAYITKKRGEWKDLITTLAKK
# SENP8 block-2: inhibitors of human SENP8 protease; Q96LD8; purified SENP8, Z-RLRGG-aminoluciferin cleavage, luminescence; inhibition, % at 10 µM; 330,000 tested, 1.2% active; AID 2540; in the data active = inhibition above about 50%
# SENP8 confirm: confirmation of human SENP8 protease inhibitors | shares compounds with SENP7 inh | Recombinant SENP8, Z-RLRGG-aminoluciferin luminescence, 60 min | inhibition, % at 12.5 µM | 6,200 tested, 40% active | AID 488912;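 active = mean inhibition across replicates above about 50%, limit read from the data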
# SENP6 confirm: confirmation of human SENP6 protease inhibitors. 6,200 tested, 58% active. recombinant SENP6, Z-RLRGG-aminoluciferin luminescence. inhibition, % at 12.5 µM. AID 488915. shares compounds with SENP7 inh
# SENP7 conf: confirmation of human SENP7 protease inhibitors | recombinant SENP7, Z-RLRGG-aminoluciferin luminescence, 40 min | AID 488917 | 6,200 tested, 69% active | shares compounds with SENP7 inh | inhibition, % at 12.5 µM
# Casp3 select: inhibits human caspase-3 in SENP selectivity test. shares compounds with SENP7 inh. purified caspase-3, Z-DEVD-aminoluciferin luminescence, 60 min. inhibition, % at 12.5 µM. 6,200 tested, 60% active;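 active = mean inhibition above about 50%, limit read from the data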;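 also: plate controls were enzyme with DMSO for no effect and wells without caspase-3 for full effect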
# Target sequence (P42574 28-227 limits assumed): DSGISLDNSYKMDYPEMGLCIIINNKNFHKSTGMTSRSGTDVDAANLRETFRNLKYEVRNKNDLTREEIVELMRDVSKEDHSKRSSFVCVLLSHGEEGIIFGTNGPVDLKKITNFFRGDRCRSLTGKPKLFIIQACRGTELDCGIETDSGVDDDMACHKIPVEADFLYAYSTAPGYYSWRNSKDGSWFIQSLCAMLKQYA
# SENP luc ctr: luminescence interference (SENP counter-screen); shares compounds with SENP7 inh; Pre-incubated SENP8/Z-RLRGG-aminoluciferin, luciferase luminescence interference; inhibition, % at 12.5 µM; 6,200 tested, 39% active; AID 488919;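 active = mean inhibition above about 50% when retested at one dose, limit read from the data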;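 also: plate controls were DMSO wells with completed reaction for no effect and substrate without enzyme for full effect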
# * = called active by the depositor; x = no result given.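 The calls were made as follows, unless noted: active = mean inhibition above about 50% in the one-dose retest (limit read from the data); inactive = the rest.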
SMILES,PPC-1+TRAIL kill,SENP7 inh,SENP6 inh,TRAIL sens C8,SENP8 block-1,SENP8 block-2,SENP8 confirm,SENP6 confirm,SENP7 conf,Casp3 select,SENP luc ctr
NS(=O)(=O)c1ccc(NC(=O)CSc2cn[nH]n2)cc1,x,-10,-14,-9,15,-4,x,x,x,x,x
Oc1ccc(N=Nc2n[nH]c(-c3ccccc3)n2)cc1,14,98*,94*,33,20,96*,98*,98*,102*,98*,98*
CCOc1ccc(NC(=O)c2nccnc2CO)cc1,25,48,53*,49,-12,14,38,35,74*,82*,55*
O=C(Nc1nc2ccccc2[nH]1)c1cccc(F)c1,x,91*,91*,43,-4,82*,8,84*,98*,92*,33
O=C(NC(=S)Nc1ccccc1C(=O)O)c1ccc2ccccc2c1,6,1,67*,-6,-104,-5,14,8,7,18,21
COc1ccc(-c2cc(-c3ccc(OC)c(OC)c3)n[nH]2)c(O)c1,15,96*,94*,-7,16,93*,97*,98*,102*,86*,95*
Cc1cccc(C)c1NC(=O)NC1(C(=O)NCc2ccncc2)CCCCC1,x,3,3,13,8,9,x,x,x,x,x
O=c1cc(-c2ccccc2)[nH]n1-c1nc2ccccc2[nH]1,7,11,65*,8,-264,24,35,52*,85*,78*,49
O=[N+]([O-])c1cccc(S(=O)(=O)NCC2CCCO2)c1 (stereo not given),13,-3,-14,7,20,-3,x,x,x,x,x
Oc1ccc(Br)cc1C1Nc2ccccc2S1 (stereo not given),x,79*,35,26,-291,38,-21,-10,-4,9,-2
CN1CCN(c2cc(N3CCN(C(=O)c4ccco4)CC3)c3c4c(onc24)-c2ccccc2C3=O)CC1,x,21,55*,19,65*,38,4,18,12,16,12
Cc1occc1C(=O)N/N=C/C=C/c1ccccc1,6,55*,58*,-4,22,43,70*,68*,91*,86*,70*
CCOC(=O)Cc1csc(NC(=S)NC(=O)c2ccccc2)n1,-3,3,-9,35,-12,-3,x,x,x,x,x
NC(=O)c1ccccc1NC(=O)Nc1cccc(Cl)c1,10,92*,61*,-23,-162,82*,86*,87*,99*,82*,89*
CN(CC(=O)Nc1ccc(F)cc1)C(=O)c1ccccc1Sc1ccccc1C#N,x,4,2,-1,17,13,x,x,x,x,x
C=CCn1c(SCc2nc(N)nc(N3CCCCC3)n2)nnc1-c1ccco1,14,61*,2,32,10,16,-12,-7,-9,1,2
CCOC(=O)C(C)Oc1ccc(OCc2ccccc2)cc1 (stereo not given),2,13,-10,-14,-29,-12,x,x,x,x,x
O=C1CCCC[C@@H](CO)[C@H](O)C[C@H](c2ccccc2)O1,x,x,x,-18,15,x,x,x,x,x,x
OCCNCC(O)Cn1c2ccccc2c2ccccc21 (stereo not given),16,13,8,1,-4,1,x,x,x,x,x
Cc1cc(C)c(NC(=O)C2CCCCN2C)c(C)c1 (stereo not given),-8,80*,-25,-8,14,-2,8,10,-3,2,-1
COc1cccc(-c2nc3ccc([N+](=O)[O-])cc3o2)c1,32,95*,0,27,0,43,49,56*,73*,49,8
COc1ccc2nc(NC(C)=O)sc2c1,10,31,-5,7,28,5,x,x,x,x,x
C[C@@H]1CN([C@@H](C)CO)C(=O)c2cc(Br)cnc2O[C@H]1CN(C)S(=O)(=O)c1cccs1,x,x,x,-4,15,x,x,x,x,x,x
COc1ccc(C2CCCN2C(=S)Nc2ccc(C)cc2Cl)cc1OC (stereo not given),-28,0,-11,5,15,-3,x,x,x,x,x
CCOC(=O)c1c(C)[nH]c(N=Nc2cccc(C)c2)c1C,5,2,62*,1,26,50,49,63*,78*,28,15
SMILES,PPC-1+TRAIL kill,SENP7 inh,SENP6 inh,TRAIL sens C8,SENP8 block-1,SENP8 block-2,SENP8 confirm,SENP6 confirm,SENP7 conf,Casp3 select,SENP luc ctr
CN(C(=O)c1ccc(NC(=O)c2ccco2)cc1)c1ccccc1,x,81*,81*,22,5,61*,13,69*,87*,88*,72*
COc1ccccc1C(=O)O/N=C(\N)c1ccc(Cl)cc1,23,24,-1,27,0,13,x,x,x,x,x
CCN1CCN(C(=O)c2ccc(-c3nc4ccccc4s3)s2)CC1,10,47,61*,24,-319,40,56*,52*,82*,69*,19
Cc1ccc(NC(=O)N/C=C/c2ccccc2)cc1,26,2,11,27,9,-3,x,x,x,x,x
Cc1ccc(NS(=O)(=O)c2c(C)[nH]c(C)c2C(=O)N2CCCCC2)cc1Cl,x,10,-3,-8,7,-10,x,x,x,x,x
c1ccc(OCc2nc3ccccc3[nH]2)cc1,24,54*,61*,14,9,31,50,51*,85*,82*,68*
COc1ccc2oc3ccc(OC)cc3c(=O)c2c1,17,89*,31,25,-270,62*,20,53*,70*,46,17
Oc1cccc(/C=C/c2ccc3cccc(O)c3n2)c1,x,96*,94*,33,-44,94*,97*,98*,102*,92*,97*
CC1CCc2c(sc(NC(=O)CSc3nc(N)cc(=O)[nH]3)c2C(N)=O)C1 (stereo not given),x,6,-13,17,-16,3,x,x,x,x,x
COc1ccc(OC)c(C(O)c2ncc(-c3cccc4ccccc34)[nH]2)c1 (stereo not given),x,x,x,-5,-379,x,x,x,x,x,x
Cc1ccc(OCCn2ncc3ccccc3c2=O)c(C)c1,x,-4,-14,11,14,-6,x,x,x,x,x
